Several values for one entry are separate records, joined by “and”; a condition that tells them apart may be missing. Identical values can stand only once. Records with an inconclusive call do not appear. Activity calls are given as the source filed them. Unless noted, the call rests on the fitted dose curve; in most records, active means well fitted curve in the direction sought with a large enough effect in the repeat runs; inconclusive means weak or mixed curves; inactive means no such curve, though single readings can be large; an effect the other way counts as inactive or inconclusive.
Legend:
[1] = qHTS assay to identify small molecule antagonists of the glucocorticoid receptor (GR) signaling pathway - cell viability counter screen (AID 720693); conditions: GR-bla HeLa viability, CellTiter-Glo luminescence, 18 h, with 5 nM dexamethasone present; series mostly up to 58.5 µM; further: nearly all actives have a fitted effect of over 55% in size; further: potency means the concentration at half of the fitted maximal effect
[2] = qHTS assay for identifying genotoxic compounds that show differential cytotoxicity against isogenic chicken DT40 cell lines with known DNA damage response pathways - wild type cell line (AID 743012); conditions: DT40 wild type chicken cells viability, CellTiter-Glo, 40 h; series mostly up to 68.4 µM; further: nearly all actives have a fitted effect of over 60% in size; further: potency means the concentration at half of the fitted maximal effect
Procedure, shortened: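 CellTiter-Glo luminescence readout of viability in wild type DT40 cells after 40 h compound exposure at 37 C/5% CO2; 300 cells/well; reagent incubated 30 min at room temperature before reading.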

[3] = qHTS assay for identifying genotoxic compounds that show differential cytotoxicity against isogenic chicken DT40 cell lines with known DNA damage response pathways - Rev3 mutant cell line (AID 743014); conditions: chicken DT40 Rev3-/- viability, CellTiter-Glo, 40 h; series mostly up to 68.4 µM; further: nearly all actives have a fitted effect of over 55% in size; further: potency means the concentration at half of the fitted maximal effect
[4] = qHTS assay for identifying genotoxic compounds that show differential cytotoxicity against isogenic chicken DT40 cell lines with known DNA damage response pathways - Rad54/Ku70 mutant cell line (AID 743015); conditions: DT40 Rad54/Ku70 mutant viability, CellTiter-Glo, 40 h; series mostly up to 66.8 µM; further: nearly all actives have a fitted effect of over 60% in size; further: potency means the concentration at half of the fitted maximal effect
[5] = qHTS assay to identify small molecule antagonists of the androgen receptor (AR) signaling pathway - cell viability counter screen (AID 743033; further: nearly all actives have a fitted effect of over 45% in size); conditions: AR-bla HEK293 viability, CellTiter-Glo luminescence, 16 h; series mostly up to 58.5 µM
[6] = qHTS assay to identify small molecule antagonists of the androgen receptor (AR) signaling pathway using the MDA cell line - cell viability counter screen (AID 743041; further: nearly all actives have a fitted effect of over 45% in size; further: potency means the concentration at half of the fitted maximal effect); conditions: MDA-kb2 viability, CellTiter-Fluor, 16 h, cells co-treated with R1881 androgen agonist; series mostly up to 70.3 µM
Procedure, shortened: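 Using the breast carcinoma line MDA-kb2 AR-luc, test chemicals were co-incubated with R1881 for 16 h; CellTiter-Fluor reagent, added at 15.5 h, provided a fluorescence measure of live cells.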

[7] = target: Androgen receptor (Homo sapiens) (UniProt P10275); test: qHTS assay to identify small molecule antagonists of the androgen receptor (AR) signaling pathway (AID 743035; active means well fitted inhibition curve with a large enough effect in the signal ratio in the repeat runs, not every such curve was filed as active; the % refers to the signal ratio; further: potency means the concentration at half of the fitted maximal effect); conditions: HEK293 AR-UAS-bla, R1881-stimulated, beta-lactamase FRET, 16 h; series mostly up to 58.5 µM
Androgen receptor (Homo sapiens), sequence (P10275 whole entry, looked up): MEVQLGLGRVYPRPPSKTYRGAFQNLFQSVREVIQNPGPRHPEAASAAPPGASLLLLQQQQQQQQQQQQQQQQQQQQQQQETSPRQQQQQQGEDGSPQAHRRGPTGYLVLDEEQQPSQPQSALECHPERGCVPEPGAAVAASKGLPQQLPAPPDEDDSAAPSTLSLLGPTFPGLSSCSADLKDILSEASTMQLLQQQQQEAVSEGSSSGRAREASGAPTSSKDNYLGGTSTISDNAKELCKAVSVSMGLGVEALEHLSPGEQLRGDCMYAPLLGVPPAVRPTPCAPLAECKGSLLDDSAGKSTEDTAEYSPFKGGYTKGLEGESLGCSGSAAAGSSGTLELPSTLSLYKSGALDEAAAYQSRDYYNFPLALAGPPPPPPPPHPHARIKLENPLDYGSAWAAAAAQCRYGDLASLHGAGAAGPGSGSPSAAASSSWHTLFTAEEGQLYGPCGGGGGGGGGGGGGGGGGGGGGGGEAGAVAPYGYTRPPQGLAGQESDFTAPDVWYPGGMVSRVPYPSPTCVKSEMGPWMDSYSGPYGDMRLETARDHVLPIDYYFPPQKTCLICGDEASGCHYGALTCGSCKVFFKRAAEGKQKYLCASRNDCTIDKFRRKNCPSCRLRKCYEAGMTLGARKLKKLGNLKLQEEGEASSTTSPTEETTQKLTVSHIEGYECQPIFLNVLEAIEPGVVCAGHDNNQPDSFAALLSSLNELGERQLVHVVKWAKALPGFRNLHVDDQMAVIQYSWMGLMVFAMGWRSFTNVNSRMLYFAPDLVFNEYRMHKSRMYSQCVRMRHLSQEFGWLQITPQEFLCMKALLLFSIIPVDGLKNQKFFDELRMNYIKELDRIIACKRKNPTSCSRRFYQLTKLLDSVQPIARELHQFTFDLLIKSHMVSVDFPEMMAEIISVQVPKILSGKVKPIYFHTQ
Procedure, shortened: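 AR-bla HEK293 reporter cells; 4 h settle at 37C/5% CO2; compound + R1881 agonist, 16 h at 37C; LiveBLAzer B/G FRET substrate 2 h RT; fluorescence intensity read. qHTS format.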

[8] = target: Androgen receptor (Homo sapiens) (UniProt P10275); test: qHTS assay to identify small molecule agonists of the androgen receptor (AR) signaling pathway (AID 743036; active means well fitted activation curve with a large enough effect in the signal ratio in the repeat runs, with a control signal flat, not every such curve was filed as active; the % refers to the signal ratio); conditions: HEK293 AR-UAS-bla GripTite, beta-lactamase FRET ratio, 16 h; series mostly up to 62.4 µM
Procedure, shortened: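 Screening used 2,000 AR-bla HEK293 cells per well, treated 16 h at 37C with test compounds in DMSO alongside positive and DMSO-only controls; beta-lactamase activity was then read by LiveBLAzer B/G FRET fluorescence after 2 h at room temperature.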

[9] = target: Androgen receptor (Homo sapiens) (UniProt P10275); test: qHTS assay to identify small molecule agonists of the androgen receptor (AR) signaling pathway using the MDA cell line (AID 743040; further: nearly all actives have a fitted effect of over 20% in size); conditions: MDA-kb2 AR-luc cells, MMTV luciferase, 16 h; series mostly up to 70.3 µM
Procedure, shortened: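 Stable MMTV-luciferase reporter in MDA-kb2 cells; note the promoter carries GR as well as AR response elements. 16 h compound treatment, 37C, 0% CO2; ONE-Glo luminescence endpoint.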

[10] = target: Androgen receptor (Homo sapiens) (UniProt P10275); test: qHTS assay to identify small molecule antagonists of the androgen receptor (AR) signaling pathway using the MDA cell line (AID 743042; further: nearly all actives have a fitted effect of over 55% in size; further: potency means the concentration at half of the fitted maximal effect); conditions: MDA-kb2 AR-luc, MMTV luciferase, R1881 antagonist, 16 h; series mostly up to 70.3 µM
Procedure, shortened: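 Antagonist mode: compounds plus R1881 agonist added to MDA-kb2 AR-luc cells, incubated 16 h at 37C. Luciferase reporter luminescence quantified, with multiplexed CellTiter-Fluor readout for cell viability.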

Measured: Potency

C=CC1=C(C)C2=CC3=NC(=C(CC(=O)[O-])C4=NC(=C(C)C4=C([O-])[O-])C=c4[n-]c(c(C)c4CC)=CC1=N2)C(CCC(=O)[O-])C3C.[Cu+2].[Na+].[Na+].[Na+] (configuration not stated)
inactive: [1] | [5]
active: [2] 29.8 µM | [3] 23.7 µM | [4] 29.8 µM | [6] 22.1 µM

c1cnc2cc3c(cc2n1)[C@@H]1CNC[C@H]3C1
inactive: [1] | [2] | [3] | [4] | [5] | [6]

C[C@H]1C[C@H]2[C@@H]3CCC4=CC(=O)C=C[C@]4(C)[C@@]3(F)[C@@H](O)C[C@]2(C)[C@@]1(O)C(=O)CCl
inactive: [1] | [5] | [6]
active: [2] 18.8 µM | [3] 26.6 µM | [4] 23.7 µM

N[C@H](CCC(=O)O)C(=O)O
inactive: [1] | [2] | [3] | [4] | [5] | [6]

COC(=O)CCC(=O)CN
inactive: [1] | [2] | [3] | [4] | [5] | [6]

CN1CCC(OC(=O)C(Oc2ccc(Cl)cc2)Oc2ccc(Cl)cc2)CC1
inactive: [1] | [2] | [3] | [4] | [5] | [6]

NC(=O)OCC(O)COc1ccc(Cl)cc1 (configuration not stated)
inactive: [1] | [2] | [3] | [4] | [5] | [6]

CCCCCCCCCCCCCCCCCC(=O)OCC(C)O (configuration not stated)
inactive: [1] | [2] | [3] | [4] | [5]
active: [6] 26.6 µM

O=C(CCCN1CCC(C(=O)c2ccc(F)cc2)CC1)c1ccc(F)cc1
inactive: [1] | [5] | [6]
active: [2] 8.41 µM | [3] 3.76 µM | [4] 7.5 µM

COc1ccc(CC2c3cc(OC)c(OC)cc3CC[N+]2(C)CCC(=O)OCCCCCOC(=O)CC[N+]2(C)CCc3cc(OC)c(OC)cc3C2Cc2ccc(OC)c(OC)c2)cc1OC (configuration not stated)
inactive: [1] | [2] | [3] | [4] | [5] | [6]

Cc1cc(O)c2c(c1)O[C@@]1(C)CC[C@H]3C(C)(C)CCCC34CO[C@@H]2[C@H]41 (some centres not stated)
inactive: [8] | [9]
active: [1] 23.9 µM | [2] 13.3 µM | [3] 10.6 µM | [4] 13.3 µM | [7] 23.9 µM

O=S(=O)(O)Oc1ccc(C(c2ccc(OS(=O)(=O)O)cc2)c2ccccn2)cc1
inactive: [1] | [2] | [3] | [4] | [5] | [6]

COc1ccccc1N1CCN(CCCC(=O)c2ccc(F)cc2)CC1
active: [2] 13.3 µM | [3] 11.9 µM | [4] 26.6 µM
inactive: [1] | [5] | [6]

CO/N=C(\C(=O)N[C@@H]1C(=O)N2C(C(=O)O)=C(CSC(=O)c3ccco3)CS[C@H]12)c1csc(N)n1
inactive: [1] | [2] | [3] | [4] | [7] | [8] | [9] | [6] | [10]

Cc1ncc(C[n+]2csc(CCOP(=O)(O)OP(=O)(O)O)c2C)c(N)n1
inactive: [1] | [2] | [3] | [4] | [7] | [8] | [9] | [6] | [10]

CCCCC(=O)OCC(=O)[C@]1(O)Cc2c(O)c3c(c(O)c2[C@@H](O[C@H]2C[C@H](NC(=O)C(F)(F)F)[C@H](O)[C@H](C)O2)C1)C(=O)c1c(OC)cccc1C3=O
active: [2] 1.5 µM | [3] 1.88 µM | [4] 0.211 µM
inactive: [1] | [5] | [6]

O=C(Cn1c(=O)sc2ccc(Cl)cc21)N1CCN(CCO)CC1
inactive: [1] | [2] | [3] | [4] | [5] | [6]

CC1(C)S[C@@H]2[C@H](NC(=O)C(C(=O)O)c3ccsc3)C(=O)N2[C@H]1C(=O)O (some centres not stated)
inactive: [1] | [2] | [3] | [4] | [5] | [6]

Cn1nnnc1SCC1=C(C(=O)O)N2C(=O)[C@@H](NC(=O)[C@H](OC=O)c3ccccc3)[C@H]2SC1
inactive: [1] | [2] | [3] | [4] | [5] | [6]

COC(=O)[C@H]1[C@H]2C[C@@H]3c4[nH]c5ccccc5c4CCN3C[C@H]2C[C@@H](OC(=O)c2cc(OC)c(OC)c(OC)c2)[C@@H]1OC
active: [2] 1.06 µM and 11.9 µM | [3] 1.68 µM and 21.1 µM | [4] 1.68 µM and 26.6 µM
inactive: [1] | [6]

N#Cc1ccc2c(c1)N(CCCN1CCC(O)CC1)c1ccccc1S2
active: [2] 18.8 µM | [3] 26.6 µM | [4] 21.1 µM
inactive: [1] | [9]

COc1cc(-c2ccc(-[n+]3nc(-c4ccccc4)nn3-c3ccc([N+](=O)[O-])cc3)c(OC)c2)ccc1-[n+]1nc(-c2ccccc2)nn1-c1ccc([N+](=O)[O-])cc1
active: [1] 19 µM | [2] 5.96 µM | [3] 7.5 µM | [4] 5.31 µM | [10] 29.8 µM
inactive: [9]

CCN(CC)CCOC(=O)c1ccc(N)cc1Cl
inactive: [1] | [2] | [3] | [4] | [6]

C#C[C@]1(OC(C)=O)CC[C@H]2[C@@H]3CCC4=CC(=O)CC[C@@H]4[C@H]3CC[C@@]21C
inactive: [6]
active: [1] 6.01 µM | [2] 4.22 µM | [3] 10.6 µM | [4] 8.41 µM

O=C1C(=O)c2ncccc2-c2cccnc21
active: [2] 5.96 µM | [3] 8.41 µM | [4] 4.22 µM | [7] 23.9 µM
inactive: [1] | [9] | [6] | [10]

COc1ccc(C[C@H](N)C(=O)N[C@H]2[C@@H](O)[C@H](n3cnc4c(N(C)C)ncnc43)O[C@@H]2CO)cc1
inactive: [4]
active: [1] 4.77 µM | [2] 0.841 µM | [3] 0.75 µM | [6] 7.5 µM

C=C1CC[C@@H]2[C@](C)(CO)[C@H](O)CC[C@@]2(C)[C@@H]1C/C=C1/C(=O)OC[C@H]1O
inactive: [1] | [8] | [9] | [6]
active: [2] 5.96 µM | [3] 8.41 µM | [4] 5.96 µM
